# Measurements: PubChem BioAssay (Tox21)
# Unmarked numbers belong to inactive results. Records with an inconclusive call do not appear. Where a call stands in place of a potency, no number is given. Active and inactive are the calls of the source. Unless noted, calls come from the whole dose curve; as a rule, active = well fitted curve in the direction sought with a large enough effect in the repeat runs; inconclusive = weak or mixed curves; inactive = flat fitted curve, though single readings scatter.
# Columns and labels:
# [1] = qHTS assay to test for compound auto fluorescence at 535 nm (green) in HEK293 cells (AID 720680); conditions: green autofluorescence 485/535 nm; series mostly up to 91.3 µM
# [2] = qHTS assay to test for compound auto fluorescence at 460 nm (blue) in HEK293 cell free culture (AID 720681); conditions: cell-free medium, autofluorescence 405/460 nm (blue); series mostly up to 91.3 µM
# Method in brief: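 Compounds were added to cell-free DMEM with 10% FBS and fluorescence read directly. The blue channel used 405 nm excitation and 460 nm emission, with triamterene as the reference fluorophore.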
# [3] = qHTS assay to test for compound auto fluorescence at 535 nm (green) in HEK293 cell free culture (AID 720682); conditions: cell-free medium, green autofluorescence 485/535 nm, active compounds read high; series mostly up to 91.3 µM
# Method in brief: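 Steps: dispense DMEM/10% FBS into empty wells; pin in compound or DMSO; measure fluorescence at 485/535 nm. Values are fluorescein equivalents.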
# [4] = qHTS assay to test for compound auto fluorescence at 590 nm (red) in HEK293 cell free culture (AID 720683); conditions: cell-free medium autofluorescence, Ex540/Em590 red; series mostly up to 91.3 µM
# Method in brief: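 Cell-free wells of DMEM with 10% FBS received compound, and intrinsic fluorescence was read at excitation/emission 540/590 nm. Values expressed as equivalence to Rose Bengal sodium.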
# [5] = qHTS assay to test for compound auto fluorescence at 590 nm (red) in HepG2 cell free culture (AID 720684); conditions: cell-free medium autofluorescence, red 540/590 nm; series mostly up to 91.3 µM
# Method in brief: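 Auto fluorescence equivalency versus Rose Bengal sodium, red channel Ex/Em 540/590 nm; compounds in cell-free MEM/10% FBS; DMSO vehicle control.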
# [6] = qHTS assay to test for compound auto fluorescence at 460 nm (blue) in HepG2 cell free culture (AID 720685); conditions: Cell-free culture medium, blue autofluorescence 405/460 nm; series mostly up to 91.3 µM
# Method in brief: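 Cell-free plates of MEM plus 10% FBS received 23 nL compound or DMSO vehicle; blue-channel (405/460 nm) intensity scored against triamterene as reference fluorophore.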
# [7] = qHTS assay to test for compound auto fluorescence at 535 nm (green) in HepG2 cell free culture (AID 720686); conditions: Cell-free medium, green autofluorescence 485/535 nm; series mostly up to 91.3 µM
# [8] = qHTS assay to test for compound auto fluorescence at 460 nm (blue) in HepG2 cells (AID 720687); conditions: autofluorescence 405/460 nm, 1 h; series mostly up to 91.3 µM
# Method in brief: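 HepG2 cells in MEM with 10% FBS, attached overnight at 37 C, were exposed to compound or DMSO for 1 hr at 37 C, 5% CO2. Blue fluorescence was read at 405/460 nm, with triamterene as reference fluorophore.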
# [9] = target: Glucocorticoid receptor (Homo sapiens) (UniProt P04150); assay: qHTS assay to identify small molecule agonists of the glucocorticoid receptor (GR) signaling pathway (AID 720691; active = well fitted activation curve with a large enough effect in the signal ratio in the repeat runs, not every such curve was filed as active; the % refers to the signal ratio; note: potency is the fitted concentration of half-maximal effect); conditions: GR-bla HeLa, beta-lactamase reporter ratio, 18 h; series mostly up to 62.4 µM
# Glucocorticoid receptor (Homo sapiens), sequence (P04150 whole entry, looked up): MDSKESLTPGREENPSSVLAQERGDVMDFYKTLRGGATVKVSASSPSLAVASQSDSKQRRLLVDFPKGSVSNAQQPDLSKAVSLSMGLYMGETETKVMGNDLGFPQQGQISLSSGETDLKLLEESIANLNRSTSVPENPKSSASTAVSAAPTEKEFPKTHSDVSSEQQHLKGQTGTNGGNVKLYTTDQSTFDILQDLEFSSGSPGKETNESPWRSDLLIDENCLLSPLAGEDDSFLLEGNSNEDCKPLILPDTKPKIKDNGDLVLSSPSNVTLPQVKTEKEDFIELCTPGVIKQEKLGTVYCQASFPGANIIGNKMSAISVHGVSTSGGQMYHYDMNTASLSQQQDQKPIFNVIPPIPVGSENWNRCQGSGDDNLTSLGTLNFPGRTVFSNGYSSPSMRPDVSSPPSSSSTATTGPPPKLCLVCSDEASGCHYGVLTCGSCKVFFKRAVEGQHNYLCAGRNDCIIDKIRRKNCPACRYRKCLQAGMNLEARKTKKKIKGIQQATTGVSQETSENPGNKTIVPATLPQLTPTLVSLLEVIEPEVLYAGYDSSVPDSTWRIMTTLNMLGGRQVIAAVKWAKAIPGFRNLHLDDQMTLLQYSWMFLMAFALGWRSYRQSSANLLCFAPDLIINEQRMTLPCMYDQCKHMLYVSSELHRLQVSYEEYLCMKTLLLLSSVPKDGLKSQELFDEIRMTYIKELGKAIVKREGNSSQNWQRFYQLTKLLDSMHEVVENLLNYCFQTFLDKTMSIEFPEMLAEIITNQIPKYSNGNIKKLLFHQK
# Method in brief: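 Steps: seed GR-bla HeLa cells, incubate 4 h at 37 C/5% CO2; pin-transfer DMSO-dissolved compounds; incubate 18 h at 37 C; add LiveBLAzer B/G FRET substrate; after 2 h at room temperature, measure fluorescence.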
# [10] = target: Glucocorticoid receptor (Homo sapiens) (UniProt P04150); assay: qHTS assay to identify small molecule antagonists of the glucocorticoid receptor (GR) signaling pathway (AID 720692; active = well fitted inhibition curve with a large enough effect in the signal ratio in the repeat runs, not every such curve was filed as active; the % refers to the signal ratio); conditions: GR-bla HeLa, beta-lactamase FRET ratio, dexamethasone-stimulated, 18 h; series mostly up to 58.5 µM
# Method in brief: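 Antagonism was scored as loss of dexamethasone-driven (5 nM final) reporter signal in HeLa cells bearing a glucocorticoid response element–beta-lactamase construct, after 18 h compound exposure at 37 C and 2 h FRET substrate loading.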
smiles,measurement,setting,value
CCCCCCCCC(=O)Cl,outcome,[1],inactive
same,outcome,[2],inactive
same,outcome,[3],inactive
same,outcome,[4],inactive
same,outcome,[5],inactive
same,outcome,[6],inactive
same,outcome,[7],inactive
same,outcome,[8],inactive
CC(C)C[C@H](NC(=O)CNC(=O)[C@H](Cc1ccc(O)cc1)NC(=O)[C@H](CO)NC(=O)[C@H](Cc1c[nH]c2ccccc12)NC(=O)[C@H](Cc1cnc[nH]1)NC(=O)[C@@H]1CCC(=O)N1)C(=O)N[C@@H](CCCN=C(N)N)C(=O)N1CCC[C@H]1C(=O)NCC(N)=O (stereo in doubt),outcome,[1],inactive
same,outcome,[2],inactive
same,outcome,[3],inactive
same,outcome,[4],inactive
same,outcome,[5],inactive
same,outcome,[6],inactive
same,outcome,[7],inactive
same,outcome,[8],inactive
Nc1ccc(S(=O)(=O)Nc2ccc(Cl)nn2)cc1,outcome,[1],inactive
same,outcome,[2],inactive
same,outcome,[3],inactive
same,outcome,[4],inactive
same,outcome,[5],inactive
same,outcome,[6],inactive
same,outcome,[7],inactive
same,outcome,[8],inactive
CCOC(=O)/C=C/c1ccccc1,outcome,[1],inactive
same,outcome,[2],inactive
same,outcome,[3],inactive
same,outcome,[4],inactive
same,outcome,[5],inactive
same,outcome,[6],inactive
same,outcome,[7],inactive
same,outcome,[8],inactive
CC(C)CC(C)CC(C)CC(C)COC(=O)c1ccccc1C(=O)OCC(C)CC(C)CC(C)CC(C)C (stereo unspecified),outcome,[1],inactive
same,outcome,[2],inactive
same,outcome,[3],inactive
same,outcome,[4],inactive
same,outcome,[5],inactive
same,outcome,[6],inactive
same,outcome,[7],inactive
same,outcome,[8],inactive
CCOC(=O)[C@H](CCc1ccccc1)N[C@@H](C)C(=O)N1C(=O)N(C)C[C@H]1C(=O)O,outcome,[1],inactive
same,outcome,[2],inactive
same,outcome,[3],inactive
same,outcome,[4],inactive
same,outcome,[5],inactive
same,outcome,[6],inactive
same,outcome,[7],inactive
same,outcome,[8],inactive
CCCCCCCCCCl,outcome,[1],inactive
same,outcome,[2],inactive
same,outcome,[3],inactive
same,outcome,[4],inactive
same,outcome,[5],inactive
same,outcome,[6],inactive
same,outcome,[7],inactive
same,outcome,[8],inactive
Cc1cccc(C)c1OCC(C)N (stereo unspecified),outcome,[1],inactive
same,outcome,[2],inactive
same,outcome,[3],inactive
same,outcome,[4],inactive
same,outcome,[5],inactive
same,outcome,[6],inactive
same,outcome,[7],inactive
same,outcome,[8],inactive
CCN1CCc2nc(N)oc2CC1,outcome,[1],inactive
same,outcome,[2],inactive
same,outcome,[3],inactive
same,outcome,[4],inactive
same,outcome,[5],inactive
same,outcome,[6],inactive
same,outcome,[7],inactive
same,outcome,[8],inactive
same,Potency,[9],inactive
same,outcome,[10],inactive
CC(C)c1ccc2cc(C(C)C)ccc2c1,outcome,[1],inactive
same,outcome,[2],inactive
same,outcome,[3],inactive
same,outcome,[4],inactive
same,outcome,[5],inactive
same,outcome,[6],inactive
same,outcome,[7],inactive
same,outcome,[8],inactive
same,Potency,[9],inactive
same,outcome,[10],inactive
CCC(C=O)CC,outcome,[1],inactive
same,outcome,[2],inactive
same,outcome,[3],inactive
same,outcome,[4],inactive
same,outcome,[5],inactive
same,outcome,[6],inactive
same,outcome,[7],inactive
same,outcome,[8],inactive
same,Potency,[9],inactive
CCCCC(CC)COCCO (stereo unspecified),outcome,[1],inactive
same,outcome,[2],inactive
same,outcome,[3],inactive
same,outcome,[4],inactive
same,outcome,[5],inactive
same,outcome,[6],inactive
same,outcome,[7],inactive
same,outcome,[8],inactive
same,Potency,[9],inactive
CC(=O)c1ccc2c(c1)Cc1ccccc1-2,outcome,[1],inactive
same,outcome,[2],inactive
same,outcome,[3],inactive
same,outcome,[4],inactive
same,outcome,[5],inactive
same,outcome,[6],inactive
same,outcome,[7],inactive
same,outcome,[8],inactive
CCN(C)C(=O)Oc1cccc([C@H](C)N(C)C)c1,outcome,[1],inactive
same,outcome,[2],inactive
same,outcome,[3],inactive
same,outcome,[4],inactive
same,outcome,[5],inactive
same,outcome,[6],inactive
same,outcome,[7],inactive
same,outcome,[8],inactive
same,Potency,[9],inactive
same,outcome,[10],inactive
CC(=O)Nc1ccc(S(=O)(=O)Nc2ccc([N+](=O)[O-])cc2)cc1,outcome,[1],inactive
same,outcome,[2],inactive
same,outcome,[3],inactive
same,outcome,[4],inactive
same,outcome,[5],inactive
same,outcome,[6],inactive
same,outcome,[7],inactive
same,outcome,[8],inactive
same,Potency,[9],inactive
same,outcome,[10],inactive
OCCN(CCO)c1cccc(Cl)c1,outcome,[1],inactive
same,outcome,[2],inactive
same,outcome,[3],inactive
same,outcome,[4],inactive
same,outcome,[5],inactive
same,outcome,[6],inactive
same,outcome,[7],inactive
same,outcome,[8],inactive
CC(C)CCCCOC(=O)c1ccccc1C(=O)OCCCCC(C)C,outcome,[1],inactive
same,outcome,[2],inactive
same,outcome,[3],inactive
same,outcome,[4],inactive
same,outcome,[5],inactive
same,outcome,[6],inactive
same,outcome,[7],inactive
same,outcome,[8],inactive
same,Potency,[9],inactive
CCCCCCCCC1CCC(=O)O1 (stereo unspecified),outcome,[1],inactive
same,outcome,[2],inactive
same,outcome,[3],inactive
same,outcome,[4],inactive
same,outcome,[5],inactive
same,outcome,[6],inactive
same,outcome,[7],inactive
same,outcome,[8],inactive
same,Potency,[9],43.6 µM (active)
COc1ccc(S(=O)(=O)N2c3ccc(Cl)cc3[C@@](O)(c3ccccc3Cl)[C@H]2C(=O)N2CCC[C@@H]2C(N)=O)cc1OC,outcome,[1],inactive
same,outcome,[2],inactive
same,outcome,[3],inactive
same,outcome,[4],inactive
same,outcome,[5],inactive
same,outcome,[6],inactive
same,outcome,[7],inactive
same,outcome,[8],inactive
same,Potency,[9],inactive
CCOc1cc([N+](=O)[O-])c(OCC)cc1N1CCOCC1,outcome,[1],inactive
same,outcome,[2],inactive
same,outcome,[3],inactive
same,outcome,[4],inactive
same,outcome,[5],inactive
same,outcome,[6],inactive
same,outcome,[7],inactive
same,outcome,[8],inactive
same,Potency,[9],inactive
CCCCOC(=O)c1ccccc1,outcome,[1],inactive
same,outcome,[2],inactive
same,outcome,[3],inactive
same,outcome,[4],inactive
same,outcome,[5],inactive
same,outcome,[6],inactive
same,outcome,[7],inactive
same,outcome,[8],inactive
same,Potency,[9],inactive
same,outcome,[10],inactive
Cc1cccc2nccnc12,outcome,[1],inactive
same,outcome,[2],inactive
same,outcome,[3],inactive
same,outcome,[4],inactive
same,outcome,[5],inactive
same,outcome,[6],inactive
same,outcome,[7],inactive
same,outcome,[8],inactive
same,Potency,[9],inactive
CC(C)OC(=O)CCCCC(=O)OC(C)C,outcome,[1],inactive
same,outcome,[2],inactive
same,outcome,[3],inactive
same,outcome,[4],inactive
same,outcome,[5],inactive
same,outcome,[6],inactive
same,outcome,[7],inactive
same,outcome,[8],inactive
same,Potency,[9],inactive
O=C1c2ccccc2C(=O)C1c1ccccc1,"fluorescence, % of fluorescein",[1],-0.0324% [at 18.6 µM]
same,"fluorescence, % of fluorescent control",[2],-0.0862% [at 18.6 µM]
same,activity change,[3],-0.148% [at 18.6 µM]
same,"fluorescence, % of fluorescent control",[4],0.0114% [at 18.6 µM]
same,"fluorescence, % of Rose Bengal",[5],-0.261% [at 18.6 µM]
same,"fluorescence, % of fluorescent control",[6],-0.0248% [at 18.6 µM]
same,"fluorescence, % of fluorescein control",[7],-0.0587% [at 18.6 µM]
same,"fluorescence, % of fluorescent control",[8],-0.0075% [at 18.6 µM]
same,Potency,[9],inactive
